Shown are actives, neighbours in structure and some others; about 19% of the full set was active somewhere.
HT1080-NT tox = qHTS for induction of synthetic lethality in tumor cells producing 2HG: qHTS for the HT-1080-NT fibrosarcoma cell line | HT-1080-NT fibrosarcoma viability, CellTiter-Glo ATP luminescence, 48 h | Potency, µM (doses to about 46.1 µM), for inactives: top-dose activity, negative = less viability, actives largely listed as cytotoxic | 1.6% of 360,000 active | AID 686970, 2013;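 further: NT is the 2HG producing partner of a matched IDH1 knockdown line; potency means the concentration at half of the fitted maximal effect; 0% = DMSO-treated cells and -100% = media-only wells without cells; nearly all actives have a fitted effect of over 55% in size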
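Compounds were tested in concentration-response format on HT-1080-NT cells for 48 hours at 37 degrees C. Cell viability came from CellTiter-Glo luminescence; curves were classified by r2, response magnitude and activity.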
TDP1 cell CPT = qHTS for Inhibitors of human tyrosyl-DNA phosphodiesterase 1 (TDP1): qHTS in cells in presence of CPT. AID 686979, 2013. chicken DT40 Tdp1-/-;hTDP1 cells + 20 nM CPT, ATP luminescence, 48 h. 12% of 420,000 active. Potency, µM (highest dose often 46.2 µM), without a hit: at the top dose activity change, negative = growth inhibition, hits mostly inhibitors; further: potency means the concentration at half of the fitted maximal effect; nearly all actives have a fitted effect of over 55% in size
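Cell growth measured by CellTiter-Glo luminescence after a minimum 48 h, 37 C compound exposure with 20 nM CPT in Tdp1-knockout DT40 cells stably expressing hTDP1, seeded 400/well; qHTS titration format.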
DT40 TDP1 no CPT = qHTS for Inhibitors of human tyrosyl-DNA phosphodiesterase 1 (TDP1): qHTS in cells in absence of CPT | DT40 Tdp1-/- hTDP1 cells, no CPT, ATP luminescence, 48 h | Potency, µM (titrated, usually from 46.2 µM), inactives show at the highest dose activity change, negative = growth inhibition, hits mostly inhibitors | 15% of 420,000 active; further: potency means the concentration at half of the fitted maximal effect; nearly all actives have a fitted effect of over 55% in size
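Cells were dispensed at 400 per well, compounds added by pin tool, plates incubated ≥48 hr at 37 °C, then CellTiter-Glo added for 30 min at room temperature before luminescence reading. Line: DT40 Tdp1-/- complemented with hTDP1; camptothecin omitted.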
IL-1B inflam inh = qHTS for Inhibitors of Inflammasome Signaling: IL-1-beta AlphaLISA Primary Screen. THP-1 LPS/ATP IL-1B secretion, AlphaLISA, 16 h; active compounds read low. activity change, % at 57.5 µM. 4.7% of 360,000 active; in the data active means activity change below about -50%; inconclusive means mostly about -30% to -49%
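THP-1 cells pretreated 1 hr with compounds (up to 57.5 uM final), then stimulated with LPS (250 ng/mL final) plus ATP (1.25 mM final); secreted IL-1B measured by AlphaLISA after 16 hr, decreased signal indicating inhibition.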
HT1080 IDH1KD tx = qHTS for induction of synthetic lethality in tumor cells producing 2HG: qHTS for the HT-1080-IDH1KD cell line; 2% of 360,000 active; AID 686971, 2013; HT-1080 IDH1 knockdown viability, ATP luminescence, 48 h; Potency, µM (doses to about 46.1 µM), without a hit: top-dose activity, negative = toxicity, usual class: cytotoxic;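 further: potency means the concentration at half of the fitted maximal effect; 0% = DMSO wells and -100% = cell-free medium wells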
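Viability of IDH1-knockdown HT-1080 fibrosarcoma cells was assessed by CellTiter-Glo after 48 h at 37 °C with titrated compound; concentration-effect curves were classified by fit quality and response size.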
* = called active by the depositor; [ ] = dose if it differs, or a comment. Unless noted, the call rests on the fitted dose curve; in most records, active means well fitted curve in the direction sought with a large enough effect; inconclusive means small, poorly fitted or top-dose-only effect, or another doubt; inactive means no such curve, though single readings can be large; an effect the other way counts as inactive or inconclusive. Unless noted, on the % scale 0 is the no-effect control and ±100 the full control effect.

For COc1ccc2nc(C)cc(Nc3ccc(C)cc3)c2c1 the results were HT1080-NT tox inconclusive, TDP1 cell CPT 5.8µM*, DT40 TDP1 no CPT inconclusive, IL-1B inflam inh inconclusive and HT1080 IDH1KD tx inconclusive.
For O=C(Nc1ccccn1)c1ccccc1 the results were HT1080-NT tox 6%, TDP1 cell CPT 4%, DT40 TDP1 no CPT -4%, IL-1B inflam inh -3 and HT1080 IDH1KD tx 4%.
For CC1=C(C(=O)N2CCOCC2)CC(CC(=O)NC2CCCCC2)C(=O)N1Cc1ccc(F)cc1 (centres undefined) the results were HT1080-NT tox 1%, TDP1 cell CPT -6%, DT40 TDP1 no CPT -6%, IL-1B inflam inh 20 and HT1080 IDH1KD tx 3%.
For COc1ccc(OC)c(C2CC(=O)c3c([nH]c(C(=O)OCC4CCCCC4)c3C)C2)c1 (centres undefined) the results were TDP1 cell CPT 21µM* and DT40 TDP1 no CPT inconclusive.
Cc1ccc(NC(=O)c2c(C)oc3ncnc(N4CCCCC4)c23)c(C)c1 was read as TDP1 cell CPT 18µM* and DT40 TDP1 no CPT inconclusive.
Screening Cc1ccc(C)c(NC(=O)C2CCCN(S(=O)(=O)c3c(C)nn(C)c3C)C2)c1 (centres undefined) returned HT1080-NT tox -23%, TDP1 cell CPT inconclusive, DT40 TDP1 no CPT 18µM*, IL-1B inflam inh 23 and HT1080 IDH1KD tx -6%.
N=c1ccn2c(n1)O[C@H]1[C@@H](CO)[C@H](O)O[C@H]12 was read as HT1080-NT tox inconclusive, TDP1 cell CPT 0.037µM*, DT40 TDP1 no CPT 0.0058µM*, IL-1B inflam inh 39 and HT1080 IDH1KD tx 12%.
`CCOCc1c(C(=O)Nc2ccccc2N2CCN(C)CC2)oc2ccccc12` gave HT1080-NT tox -7%, TDP1 cell CPT 8.2µM*, DT40 TDP1 no CPT 10µM*, IL-1B inflam inh -57* and HT1080 IDH1KD tx -9%.
For Cc1cccc(NC(=O)C2CCN(S(=O)(=O)c3cccc4nsnc34)CC2)c1 the results were HT1080-NT tox -9%, TDP1 cell CPT 6%, DT40 TDP1 no CPT -18%, IL-1B inflam inh -10 and HT1080 IDH1KD tx -10%.
For COC(=O)[C@@]12CCCN1[C@H](c1ccc(SC3CCCCC3)cc1)[C@H]1C(=O)N(C)C(=O)[C@H]12 the results were HT1080-NT tox -2%, TDP1 cell CPT inconclusive, DT40 TDP1 no CPT 16µM*, IL-1B inflam inh 24 and HT1080 IDH1KD tx -1%.
`CCOc1ccccc1C(=O)Nc1cccc(-c2ccc3nncn3n2)c1` gave HT1080-NT tox -9%, TDP1 cell CPT 23µM*, DT40 TDP1 no CPT 23µM*, IL-1B inflam inh -8 and HT1080 IDH1KD tx 1%.
CC1(CCc2ccccc2)NC(=S)N(c2ccccc2)N1 (centres undefined) was read as HT1080-NT tox inconclusive, TDP1 cell CPT -6%, DT40 TDP1 no CPT -17%, IL-1B inflam inh 17 and HT1080 IDH1KD tx inconclusive.
Screening Nc1nc2ncccn2c1-c1ccc(F)c(F)c1 returned HT1080-NT tox 5%, TDP1 cell CPT -1%, DT40 TDP1 no CPT 2%, IL-1B inflam inh -4 and HT1080 IDH1KD tx 15%.
`O=C(O)c1ccc(S(=O)(=O)c2ccc3c(c2)C(=O)N(NC(=O)c2ccc(O)cc2)C3=O)cc1` gave HT1080-NT tox 4%, TDP1 cell CPT 10%, DT40 TDP1 no CPT 20%, IL-1B inflam inh 17 and HT1080 IDH1KD tx 4%.
For CCN(Cc1ccccc1)S(=O)(=O)c1ccc(F)c(C(=O)Nc2ccc(C(C)C)cc2)c1 the results were TDP1 cell CPT 15µM* and DT40 TDP1 no CPT 18µM*.
`Cc1ccccc1-n1c(SCC(=O)c2c(N)n(C3CC3)c(=O)[nH]c2=O)nnc1N1CCOCC1` gave HT1080-NT tox 1%, TDP1 cell CPT 13%, DT40 TDP1 no CPT -20%, IL-1B inflam inh -4 and HT1080 IDH1KD tx 7%.
For COCCCNc1nc2c(c(=O)n(C)c(=O)n2C)n1Cc1ccccc1 the results were TDP1 cell CPT 16µM* and DT40 TDP1 no CPT 12µM*.
Screening O=C(NC1CCCC1)C(C1CC1)n1c(C2CC2)nc2ccccc21 (centres undefined) returned HT1080-NT tox 14%, TDP1 cell CPT 8%, DT40 TDP1 no CPT -18%, IL-1B inflam inh -28 and HT1080 IDH1KD tx 1%.
For Cc1ccc2nc(C)c(C(=O)NN=C3CCCCCC3)n2c1 the results were HT1080-NT tox inconclusive, TDP1 cell CPT inconclusive, DT40 TDP1 no CPT 6%, IL-1B inflam inh 47 and HT1080 IDH1KD tx inconclusive.
For CCOC(=O)c1ccc(-n2c(CN(CC)CC)nc3ccc([N+](=O)[O-])cc3c2=O)cc1 the results were HT1080-NT tox -3%, TDP1 cell CPT 18µM*, DT40 TDP1 no CPT inconclusive, IL-1B inflam inh 36 and HT1080 IDH1KD tx -3%.
N#Cc1c(-c2ccccc2)cc(-c2ccc(O)cc2)nc1N was read as HT1080-NT tox -6%, TDP1 cell CPT inconclusive, DT40 TDP1 no CPT inconclusive, IL-1B inflam inh -2 and HT1080 IDH1KD tx -2%.
Screening CCC1(C2CCN(C(=O)c3ccccc3C)CC2)NC(=O)N(CCc2scnc2C)C1=O (centres undefined) returned TDP1 cell CPT 15%[9.04 µM] and DT40 TDP1 no CPT 4%.
For Cc1ccccc1C(=O)Nc1cccc(-c2cn3ccccc3n2)c1 the results were HT1080-NT tox -5%, TDP1 cell CPT inconclusive, DT40 TDP1 no CPT inconclusive, IL-1B inflam inh -80* and HT1080 IDH1KD tx -17%.
CC(=O)c1cccc(NS(=O)(=O)c2ccc3c(c2)N(C(C)=O)CCO3)c1 was read as HT1080-NT tox inconclusive, TDP1 cell CPT inconclusive, DT40 TDP1 no CPT 21µM*, IL-1B inflam inh 31 and HT1080 IDH1KD tx -17%.
CCS(=O)(=O)c1nc(S(=O)(=O)c2ccc(Cl)cc2)c(NCCN2CCOCC2)s1 was read as HT1080-NT tox 4%, TDP1 cell CPT -11%, DT40 TDP1 no CPT 2%, IL-1B inflam inh -1 and HT1080 IDH1KD tx 2%.
`Cc1ccnc(NC(=S)NC(=O)/C=C/c2ccco2)c1` gave HT1080-NT tox inconclusive, TDP1 cell CPT 10µM*, DT40 TDP1 no CPT 9.2µM*, IL-1B inflam inh 44 and HT1080 IDH1KD tx inconclusive.

High-throughput results deposited in PubChem BioAssay by National Center for Advancing Translational Sciences (NCATS).
